# Test results as given in PubChem BioAssay (NCI).
# The panel holds about 83,000 compounds, 20% with a hit somewhere; the sample as a whole holds those more often.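 Testing used 96-well plates and a 48-hour single-concentration exposure. Example: -40 means 40% of the starting cells died.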 A number with no mark means an inactive call. The source made the active and inactive calls. Rule for the calls: active = growth percent below 10; inactive = the rest. *1 amine or outer side, *2 acyl side, *3 side chain or, on linkers, in order; H or OH if unused. Where a SMILES comes first, the peptide text is derived from it. Bridges are numbered along the chain shown (N, C = ends). Roman numbers before positions name the chains, in order. [ ]: non-standard residue; d: D form. Actinocin(1to9) = Cc1c2oc3c(C)ccc(C(=O)[*:2])c3nc-2c(C(=O)[*:1])c(N)c1=O; NMeV = CN[CH](C(=O)O)C(C)C; Sar = CNCC(=O)O
# Key:
# Assay in all cases: NCI-60 one-dose screen, 48 h (100 = growth as untreated, 0 = no growth, -100 = all killed)
# DU-145 prostate = settings: 10 µM unless noted
# K-562 leukemia = settings: 10 µM unless noted
# MALME-3M melanoma = settings: 10 µM unless noted
# MDA-MB-231 breast = settings: 10 µM unless noted
# RXF 393 renal = settings: 10 µM unless noted
# SF-268 CNS = settings: 10 µM unless noted
# SF-295 CNS = settings: 10 µM unless noted
# SF-539 CNS = settings: 10 µM unless noted
# UACC-257 melanoma = settings: 10 µM unless noted
# M14 melanoma = settings: 10 µM unless noted
# HCT-15 colon = settings: 10 µM unless noted
# SNB-75 CNS = settings: 10 µM unless noted
# SNB-19 CNS = settings: 10 µM unless noted
# PC-3 prostate = settings: 10 µM unless noted
# SK-MEL-5 melanoma = settings: 10 µM unless noted
# UACC-62 melanoma = settings: 10 µM unless noted
# LOX IMVI melanoma = settings: 10 µM
# SK-MEL-28 melanoma = settings: 10 µM unless noted
# HT29 colon = settings: 10 µM unless noted
# U251 CNS = settings: 10 µM unless noted
Structure (SMILES),growth (DU-145 prostate),growth (K-562 leukemia),growth (MALME-3M melanoma),growth (MDA-MB-231 breast),growth (RXF 393 renal),growth (SF-268 CNS),growth (SF-295 CNS),growth (SF-539 CNS),growth (UACC-257 melanoma),growth (M14 melanoma),growth (HCT-15 colon),growth (SNB-75 CNS),growth (SNB-19 CNS),growth (PC-3 prostate),growth (SK-MEL-5 melanoma),growth (UACC-62 melanoma),growth (LOX IMVI melanoma),growth (SK-MEL-28 melanoma),growth (HT29 colon),growth (U251 CNS)
Cc1ccc(NC2=CC(=O)C(=O)c3ccccc32)cc1,-65.1% (active),16.4%,-76.5% (active),49%,44.1%,41%,-22.9% (active),-20.4% (active),-46.2% (active),-63.5% (active),11.2%,-18.7% (active),28.4%,28%,-98.4% (active),-33.9% (active),0.472% (active),-23.5% (active),–,–
CCCCCCN(CCCCCC)CCCNc1nccc2ccccc12,26.5%,0.764% (active),-58.6% (active),1.89% (active),29.5%,33.2%,-50.8% (active),-23.2% (active),41.7%,-41.3% (active),–,33.5%,20.3%,20.4%,-91.3% (active),21.8%,-39.3% (active),13.1%,-11.6% (active),9.66% (active)
O=C1c2ccccc2C(=O)c2c(O)c(Cl)cc(O)c21,69.7%,57%,71.5%,95.6%,103%,94.4%,113%,99.1%,58.4%,–,81.9%,96%,93.1%,77%,108%,81.3%,50.9%,103%,39%,38%
N#CC(I)CS(=O)(=O)c1ccccc1 (stereo not drawn),100%,80.6%,-22.4% (active),98.3%,81.8%,86.8%,115%,95.6%,73.1%,–,64.2%,95.5%,94.8%,90.8%,97.5%,84.4%,70.8%,97%,50.9%,91.2%
O=C(CCl)N(c1ccccc1)c1ccccc1,110%,105%,98.6%,114%,104%,105%,103%,108%,94.1%,95.9%,–,105%,–,91.4%,99.8%,95.6%,-36% (active),110%,114%,98.1%
O=C(CBr)c1ccc(OC(=O)c2ccccc2)cc1,114%,89%,125%,107%,119%,102%,112%,102%,87.9%,87.4%,–,96.5%,112%,101%,107%,107%,73.3%,112%,115%,95.5%
Cc1cc(C(=C2C=CC(=Nc3ccccc3)C=C2)c2ccc(Nc3ccccc3)cc2)ccc1N,-97.2% (active),14.1%,-63.6% (active),-56% (active),-93.7% (active),-68.7% (active),-71.9% (active),-60.8% (active),-91.6% (active),–,-31.7% (active),-74.6% (active),-55.4% (active),-60.4% (active),-95.9% (active),-65.6% (active),-93.8% (active),-82.3% (active),-75.4% (active),-97.4% (active)
O=C(c1ccccc1)c1cc2ccccc2oc1=O,114%,111%,90.4%,79.5%,90%,101%,113%,116%,96.9%,104%,–,71.8%,97.4%,72.3%,–,93.4%,89.8%,119%,113%,90.2%
O=Nc1ccc2ccccc2c1O,94.3%,80.9%,63.4%,54.6%,93.8%,91.6%,83%,108%,18.3%,–,66.5%,120%,97.6%,44.9%,47.6%,27.1%,7.44% (active),83.8%,46.8%,55.9%
Nc1cc(-c2ccccc2)ccc1O,103%,59.2%,121%,82.7%,30.3%,78.2%,134%,105%,120%,103%,93.3%,105%,98.5%,–,118%,88%,90%,93.3%,–,101%
CCC(C)C(N)C(=O)NC(CC(N)=O)C(=O)NC(CC(C)C)C(=O)NC(CCCCN)C(=O)NC(C)C(=O)NC(CC(C)C)C(=O)NC(C)C(=O)NC(C)C(=O)NC(CC(C)C)C(=O)NC(C)C(=O)NC(CCCCN)C(=O)NC(CCCCN)C(=O)NC(C(=O)NC(CC(C)C)C(N)=O)C(C)CC (stereo not drawn),57.9%,82.5%,52.1%,62.1%,39.6%,66.8%,106%,35.6%,104%,–,101%,85.3%,98.1%,80.5%,3.42% (active),9.79% (active),101%,–,105%,69.9%
O=C(OC12CC3CC(CC(C3)C1)C2)c1ccc(NCc2cc(O)ccc2O)cc1,19.9%,-49.3% (active),-93.5% (active),-39.8% (active),-60.8% (active),-6.88% (active),-14.7% (active),-95.6% (active),5.57% (active),–,-41.9% (active),-39.5% (active),–,-16.5% (active),-95.9% (active),-73.4% (active),-68.7% (active),–,-19% (active),-64.5% (active)
Oc1cc(Cl)ccc1Cc1ccc(Cl)cc1O,90%,37.2%,32.9%,59.7%,73.8%,65.2%,32.3%,56.3%,58.7%,–,–,76.8%,66.1%,43.5%,11.7%,32.2%,50.6%,89.3%,102%,52.7%
"CCC(C)C1NC(=O)C(NC(=O)c2c3nc4c(C(=O)NC5C(=O)NC(C(C)CC)C(=O)N6CCCC6C(=O)N(C)CC(=O)N(C)C(C(C)C)C(=O)OC5C)ccc(C)c4oc-3c(C)c(=O)c2N)C(C)OC(=O)C(C(C)C)N(C)C(=O)CN(C)C(=O)C2CCCN2C1=O (stereo not drawn) (I: TIP[Sar][NMeV] / II: TIP[Sar][NMeV]; ester I:1-I:C, II:1-II:C; linker I:N-II:N via Actinocin(1to9); configuration not given here)",15.5%,1.13% (active),-74.1% (active),-12.7% (active),1.32% (active),-11.7% (active),-11.3% (active),-36.9% (active),-8.32% (active),-95.6% (active),–,-87.2% (active),4.27% (active),-3.84% (active),–,-67.8% (active),0.241% (active),–,0.216% (active),1.81% (active)
C(=N\Nc1ccc2ccccc2n1)/c1ccccn1,22.7%,15.4%,-23.6% (active),30.5%,16.7%,16.7%,14.7%,-14.2% (active),-3.38% (active),-8.17% (active),–,–,21.3%,45.1%,-10.8% (active),-14.4% (active),15.1%,32.9%,32.1%,–
